Tests used:
[1] = biological target: T1, Mitogen-activated protein kinase kinase kinase 5 (Homo sapiens) (UniProt Q99683); conditions: at 10 µM
T1 sequence (whole entry): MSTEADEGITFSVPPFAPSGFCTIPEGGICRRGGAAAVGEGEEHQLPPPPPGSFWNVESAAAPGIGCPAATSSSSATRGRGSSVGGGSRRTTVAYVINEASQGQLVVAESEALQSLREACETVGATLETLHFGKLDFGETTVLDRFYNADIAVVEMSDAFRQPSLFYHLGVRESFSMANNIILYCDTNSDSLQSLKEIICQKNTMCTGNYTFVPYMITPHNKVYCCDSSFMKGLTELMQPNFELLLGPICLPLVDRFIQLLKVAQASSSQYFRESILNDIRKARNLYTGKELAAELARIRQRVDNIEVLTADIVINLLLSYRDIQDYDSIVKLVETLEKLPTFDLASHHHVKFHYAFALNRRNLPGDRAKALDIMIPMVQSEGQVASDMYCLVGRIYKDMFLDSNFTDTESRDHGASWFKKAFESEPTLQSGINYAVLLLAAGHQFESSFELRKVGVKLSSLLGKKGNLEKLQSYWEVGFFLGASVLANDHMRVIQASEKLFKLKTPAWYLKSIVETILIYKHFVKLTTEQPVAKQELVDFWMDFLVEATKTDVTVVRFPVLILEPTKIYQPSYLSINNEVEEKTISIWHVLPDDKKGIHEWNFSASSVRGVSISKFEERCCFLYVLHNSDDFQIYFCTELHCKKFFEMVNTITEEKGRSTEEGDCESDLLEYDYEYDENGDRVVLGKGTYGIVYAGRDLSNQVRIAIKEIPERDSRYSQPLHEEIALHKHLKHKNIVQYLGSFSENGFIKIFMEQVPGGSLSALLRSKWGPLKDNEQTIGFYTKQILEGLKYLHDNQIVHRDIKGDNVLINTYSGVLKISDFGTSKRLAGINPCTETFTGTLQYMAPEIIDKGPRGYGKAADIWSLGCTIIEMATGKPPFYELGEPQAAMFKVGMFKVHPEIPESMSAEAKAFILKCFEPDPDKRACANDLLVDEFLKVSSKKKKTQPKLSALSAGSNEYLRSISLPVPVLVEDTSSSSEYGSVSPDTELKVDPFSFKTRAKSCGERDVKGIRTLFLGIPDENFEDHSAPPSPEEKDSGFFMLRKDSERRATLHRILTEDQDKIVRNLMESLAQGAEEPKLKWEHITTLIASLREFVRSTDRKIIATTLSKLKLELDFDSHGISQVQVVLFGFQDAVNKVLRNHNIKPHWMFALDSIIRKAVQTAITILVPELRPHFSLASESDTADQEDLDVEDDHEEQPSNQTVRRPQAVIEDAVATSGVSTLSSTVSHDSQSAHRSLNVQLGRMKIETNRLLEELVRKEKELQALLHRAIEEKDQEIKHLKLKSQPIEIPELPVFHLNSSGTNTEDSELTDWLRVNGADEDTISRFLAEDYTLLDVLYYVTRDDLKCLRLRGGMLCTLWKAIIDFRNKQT

[2] = biological target: Tyrosine-protein kinase ABL1 (Homo sapiens) (UniProt P00519); conditions: at 1 µM
[3] = biological target: Tyrosine-protein kinase ABL1 (Homo sapiens) (UniProt P00519); conditions: at 10 µM
[4] = biological target: Tyrosine-protein kinase ABL2 (Homo sapiens) (UniProt P42684); conditions: at 1 µM
[5] = biological target: Tyrosine-protein kinase ABL2 (Homo sapiens) (UniProt P42684); conditions: at 10 µM
[6] = biological target: T2, Aurora kinase A (Homo sapiens) (UniProt O14965); conditions: at 1 µM
T2 sequence (whole entry): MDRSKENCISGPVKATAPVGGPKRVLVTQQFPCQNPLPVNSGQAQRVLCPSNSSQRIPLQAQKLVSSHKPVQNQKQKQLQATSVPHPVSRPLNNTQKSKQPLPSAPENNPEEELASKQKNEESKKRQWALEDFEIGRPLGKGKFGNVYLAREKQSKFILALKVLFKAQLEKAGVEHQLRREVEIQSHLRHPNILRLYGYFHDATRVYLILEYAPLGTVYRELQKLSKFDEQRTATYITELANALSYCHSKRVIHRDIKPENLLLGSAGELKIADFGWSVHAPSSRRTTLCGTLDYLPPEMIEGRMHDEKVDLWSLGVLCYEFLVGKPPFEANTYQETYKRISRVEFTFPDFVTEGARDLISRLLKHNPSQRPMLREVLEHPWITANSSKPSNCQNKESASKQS

[7] = biological target: T2, Aurora kinase A (Homo sapiens); conditions: at 10 µM
[8] = biological target: Aurora kinase B (Homo sapiens) (UniProt Q96GD4); conditions: at 1 µM
[9] = biological target: Aurora kinase B (Homo sapiens) (UniProt Q96GD4); conditions: at 10 µM
[10] = biological target: T3, Aurora kinase C (Homo sapiens) (UniProt Q9UQB9); conditions: at 1 µM
T3 sequence (whole entry): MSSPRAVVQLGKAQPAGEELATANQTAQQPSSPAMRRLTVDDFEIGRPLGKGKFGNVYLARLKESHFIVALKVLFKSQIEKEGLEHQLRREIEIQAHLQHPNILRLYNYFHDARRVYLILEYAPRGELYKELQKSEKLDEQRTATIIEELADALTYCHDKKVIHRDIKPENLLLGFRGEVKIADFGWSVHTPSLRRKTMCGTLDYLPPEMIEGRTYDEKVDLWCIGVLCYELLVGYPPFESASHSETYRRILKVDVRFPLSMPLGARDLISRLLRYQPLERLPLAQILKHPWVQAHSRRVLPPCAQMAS

[11] = biological target: T3, Aurora kinase C (Homo sapiens); conditions: at 10 µM
[12] = biological target: Tyrosine-protein kinase receptor UFO (Homo sapiens) (UniProt P30530); conditions: at 1 µM
[13] = biological target: Tyrosine-protein kinase receptor UFO (Homo sapiens) (UniProt P30530); conditions: at 10 µM
[14] = biological target: Protein-tyrosine kinase 6 (Homo sapiens) (UniProt Q13882); conditions: at 1 µM
[15] = biological target: Protein-tyrosine kinase 6 (Homo sapiens) (UniProt Q13882); conditions: at 10 µM
[16] = biological target: Tyrosine-protein kinase Blk (Homo sapiens) (UniProt P51451); conditions: at 1 µM
[17] = biological target: Tyrosine-protein kinase Blk (Homo sapiens) (UniProt P51451); conditions: at 10 µM
[18] = biological target: T4, Protein kinase C zeta type (Homo sapiens) (UniProt Q05513); conditions: at 1 µM
T4 sequence (whole entry): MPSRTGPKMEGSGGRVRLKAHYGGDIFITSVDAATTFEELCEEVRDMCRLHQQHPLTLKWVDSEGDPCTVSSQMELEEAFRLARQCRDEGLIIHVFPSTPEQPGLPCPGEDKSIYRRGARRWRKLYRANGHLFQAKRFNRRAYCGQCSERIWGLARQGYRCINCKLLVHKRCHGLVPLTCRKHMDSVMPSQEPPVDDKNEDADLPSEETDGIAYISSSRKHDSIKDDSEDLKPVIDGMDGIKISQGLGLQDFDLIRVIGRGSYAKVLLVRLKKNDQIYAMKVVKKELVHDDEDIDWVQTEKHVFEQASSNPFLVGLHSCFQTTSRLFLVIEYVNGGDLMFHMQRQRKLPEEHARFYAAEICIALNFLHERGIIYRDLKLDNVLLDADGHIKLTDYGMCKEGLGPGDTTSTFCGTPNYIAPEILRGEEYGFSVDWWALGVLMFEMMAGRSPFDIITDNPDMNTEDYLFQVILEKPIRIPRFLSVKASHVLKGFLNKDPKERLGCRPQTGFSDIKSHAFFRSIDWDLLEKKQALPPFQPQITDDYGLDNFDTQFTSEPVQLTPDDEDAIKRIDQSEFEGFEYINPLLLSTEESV

[19] = biological target: Tyrosine-protein kinase BTK (Homo sapiens) (UniProt Q06187); conditions: at 1 µM
[20] = biological target: Tyrosine-protein kinase BTK (Homo sapiens) (UniProt Q06187); conditions: at 10 µM

Protein-tyrosine kinase 6 (Homo sapiens), sequence (Q13882 whole entry, looked up): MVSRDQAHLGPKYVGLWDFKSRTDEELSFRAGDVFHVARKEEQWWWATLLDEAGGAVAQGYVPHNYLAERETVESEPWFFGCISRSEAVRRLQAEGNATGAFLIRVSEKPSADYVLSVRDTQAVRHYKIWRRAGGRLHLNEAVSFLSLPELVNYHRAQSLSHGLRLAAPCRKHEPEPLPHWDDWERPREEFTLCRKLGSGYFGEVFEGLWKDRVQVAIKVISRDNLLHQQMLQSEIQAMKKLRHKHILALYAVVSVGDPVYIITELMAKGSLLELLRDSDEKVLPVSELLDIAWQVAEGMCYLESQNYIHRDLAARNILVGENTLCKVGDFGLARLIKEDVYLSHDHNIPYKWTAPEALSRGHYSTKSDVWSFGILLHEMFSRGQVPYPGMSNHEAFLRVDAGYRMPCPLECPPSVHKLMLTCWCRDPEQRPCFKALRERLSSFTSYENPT
Tyrosine-protein kinase ABL1 (Homo sapiens), sequence (P00519 whole entry): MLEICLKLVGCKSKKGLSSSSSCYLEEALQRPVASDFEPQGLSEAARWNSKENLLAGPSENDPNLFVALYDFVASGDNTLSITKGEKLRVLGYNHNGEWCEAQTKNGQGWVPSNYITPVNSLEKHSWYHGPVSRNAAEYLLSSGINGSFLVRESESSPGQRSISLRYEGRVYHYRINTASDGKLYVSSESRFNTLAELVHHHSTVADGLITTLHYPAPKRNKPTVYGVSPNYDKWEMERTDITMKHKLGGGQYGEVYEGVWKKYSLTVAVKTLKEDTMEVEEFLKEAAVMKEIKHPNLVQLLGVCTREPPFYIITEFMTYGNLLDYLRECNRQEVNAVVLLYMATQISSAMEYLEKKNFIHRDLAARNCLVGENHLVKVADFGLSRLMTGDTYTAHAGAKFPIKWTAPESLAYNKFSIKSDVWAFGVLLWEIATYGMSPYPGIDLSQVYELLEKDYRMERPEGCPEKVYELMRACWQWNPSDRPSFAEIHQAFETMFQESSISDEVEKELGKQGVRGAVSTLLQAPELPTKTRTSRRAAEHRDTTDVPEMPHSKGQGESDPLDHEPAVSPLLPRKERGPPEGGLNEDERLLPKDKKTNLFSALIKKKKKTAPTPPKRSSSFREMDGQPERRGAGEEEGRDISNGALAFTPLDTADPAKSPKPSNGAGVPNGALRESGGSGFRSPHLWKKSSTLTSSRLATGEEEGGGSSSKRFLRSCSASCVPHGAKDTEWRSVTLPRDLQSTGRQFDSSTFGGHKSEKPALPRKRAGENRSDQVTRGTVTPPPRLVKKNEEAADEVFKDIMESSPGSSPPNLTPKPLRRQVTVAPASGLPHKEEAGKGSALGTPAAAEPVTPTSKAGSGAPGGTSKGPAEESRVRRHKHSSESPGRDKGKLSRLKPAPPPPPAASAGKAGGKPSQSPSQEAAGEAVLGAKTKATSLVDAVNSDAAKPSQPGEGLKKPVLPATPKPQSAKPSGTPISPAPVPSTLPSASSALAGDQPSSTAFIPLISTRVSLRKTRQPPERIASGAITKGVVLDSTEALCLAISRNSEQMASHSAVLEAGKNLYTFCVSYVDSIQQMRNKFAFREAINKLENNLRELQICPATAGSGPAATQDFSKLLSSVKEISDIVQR
Aurora kinase B (Homo sapiens), sequence (Q96GD4 whole entry): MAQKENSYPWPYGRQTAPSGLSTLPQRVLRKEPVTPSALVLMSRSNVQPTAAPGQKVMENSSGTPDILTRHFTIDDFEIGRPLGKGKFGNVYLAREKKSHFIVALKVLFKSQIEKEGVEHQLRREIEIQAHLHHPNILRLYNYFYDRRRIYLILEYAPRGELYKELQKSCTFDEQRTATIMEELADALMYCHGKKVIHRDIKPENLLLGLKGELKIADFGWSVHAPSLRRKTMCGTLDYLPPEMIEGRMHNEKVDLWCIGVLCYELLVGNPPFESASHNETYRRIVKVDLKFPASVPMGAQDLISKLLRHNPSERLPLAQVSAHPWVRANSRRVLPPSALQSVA
Tyrosine-protein kinase ABL2 (Homo sapiens), sequence (P42684 whole entry): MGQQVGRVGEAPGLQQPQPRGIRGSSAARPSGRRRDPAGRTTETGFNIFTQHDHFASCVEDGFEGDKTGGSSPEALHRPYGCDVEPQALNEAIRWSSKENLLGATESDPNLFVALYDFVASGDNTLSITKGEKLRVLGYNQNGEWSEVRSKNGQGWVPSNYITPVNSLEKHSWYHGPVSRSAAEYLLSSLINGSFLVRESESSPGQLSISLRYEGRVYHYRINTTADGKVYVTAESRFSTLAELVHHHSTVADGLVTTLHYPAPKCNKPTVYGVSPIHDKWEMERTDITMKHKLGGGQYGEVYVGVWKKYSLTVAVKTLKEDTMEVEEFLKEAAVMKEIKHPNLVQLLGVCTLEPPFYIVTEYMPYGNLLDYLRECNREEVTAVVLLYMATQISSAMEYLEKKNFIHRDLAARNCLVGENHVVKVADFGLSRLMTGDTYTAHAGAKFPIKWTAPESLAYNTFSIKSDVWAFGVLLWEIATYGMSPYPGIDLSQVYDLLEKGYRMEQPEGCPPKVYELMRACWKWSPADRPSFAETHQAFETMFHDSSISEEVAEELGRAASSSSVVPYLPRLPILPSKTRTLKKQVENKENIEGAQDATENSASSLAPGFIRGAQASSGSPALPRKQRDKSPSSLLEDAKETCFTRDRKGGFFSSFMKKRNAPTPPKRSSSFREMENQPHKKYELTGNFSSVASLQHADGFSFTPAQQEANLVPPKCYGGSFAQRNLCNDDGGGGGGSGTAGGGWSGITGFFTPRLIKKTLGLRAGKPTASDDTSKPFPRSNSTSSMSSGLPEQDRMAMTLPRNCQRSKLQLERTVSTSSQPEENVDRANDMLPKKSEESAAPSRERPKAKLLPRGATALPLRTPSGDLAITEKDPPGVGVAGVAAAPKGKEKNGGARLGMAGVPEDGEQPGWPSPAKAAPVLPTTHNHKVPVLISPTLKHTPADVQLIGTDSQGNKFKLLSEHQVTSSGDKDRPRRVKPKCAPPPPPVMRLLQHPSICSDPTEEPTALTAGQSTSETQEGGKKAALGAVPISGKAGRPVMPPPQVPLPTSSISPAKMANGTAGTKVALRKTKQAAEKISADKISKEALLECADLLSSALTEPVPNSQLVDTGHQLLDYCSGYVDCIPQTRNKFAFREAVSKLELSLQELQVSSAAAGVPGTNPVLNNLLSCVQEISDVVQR
Tyrosine-protein kinase Blk (Homo sapiens), sequence (P51451 2-505 limits assumed): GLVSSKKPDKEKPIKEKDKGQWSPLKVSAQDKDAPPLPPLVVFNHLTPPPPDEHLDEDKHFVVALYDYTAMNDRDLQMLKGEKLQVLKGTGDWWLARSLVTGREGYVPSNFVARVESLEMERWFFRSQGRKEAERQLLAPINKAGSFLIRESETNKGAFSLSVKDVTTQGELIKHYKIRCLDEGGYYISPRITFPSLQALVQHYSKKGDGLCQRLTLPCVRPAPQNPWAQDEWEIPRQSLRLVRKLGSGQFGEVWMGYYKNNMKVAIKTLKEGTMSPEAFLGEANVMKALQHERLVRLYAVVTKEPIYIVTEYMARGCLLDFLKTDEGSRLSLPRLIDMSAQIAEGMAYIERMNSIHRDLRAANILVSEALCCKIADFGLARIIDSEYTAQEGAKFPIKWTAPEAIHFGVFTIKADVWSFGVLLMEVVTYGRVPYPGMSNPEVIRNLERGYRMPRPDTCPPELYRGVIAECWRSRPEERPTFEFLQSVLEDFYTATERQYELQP
Tyrosine-protein kinase receptor UFO (Homo sapiens), sequence (P30530 whole entry): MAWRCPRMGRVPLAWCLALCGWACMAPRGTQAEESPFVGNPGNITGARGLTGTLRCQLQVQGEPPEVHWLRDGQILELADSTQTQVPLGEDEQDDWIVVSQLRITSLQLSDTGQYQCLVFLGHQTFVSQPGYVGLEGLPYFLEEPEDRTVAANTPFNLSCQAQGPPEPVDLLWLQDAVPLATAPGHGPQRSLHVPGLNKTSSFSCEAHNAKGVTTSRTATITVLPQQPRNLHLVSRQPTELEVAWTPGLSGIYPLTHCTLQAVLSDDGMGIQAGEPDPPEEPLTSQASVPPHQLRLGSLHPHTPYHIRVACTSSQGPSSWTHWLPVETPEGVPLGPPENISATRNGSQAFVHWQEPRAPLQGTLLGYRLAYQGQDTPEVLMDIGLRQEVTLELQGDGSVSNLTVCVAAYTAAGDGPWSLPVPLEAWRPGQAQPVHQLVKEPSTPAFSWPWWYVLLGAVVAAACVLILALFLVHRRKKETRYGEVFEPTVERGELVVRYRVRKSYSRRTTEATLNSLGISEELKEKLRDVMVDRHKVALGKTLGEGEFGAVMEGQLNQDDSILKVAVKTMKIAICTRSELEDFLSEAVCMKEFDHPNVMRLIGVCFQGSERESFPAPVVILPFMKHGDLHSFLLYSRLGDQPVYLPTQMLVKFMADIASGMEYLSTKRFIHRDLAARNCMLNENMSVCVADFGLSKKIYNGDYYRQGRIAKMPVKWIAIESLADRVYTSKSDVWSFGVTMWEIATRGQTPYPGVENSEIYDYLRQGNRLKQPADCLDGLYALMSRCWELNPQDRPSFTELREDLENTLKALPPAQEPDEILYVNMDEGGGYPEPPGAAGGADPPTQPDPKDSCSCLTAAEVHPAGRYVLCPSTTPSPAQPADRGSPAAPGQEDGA

Row | Structure (SMILES) | residual activity [1] [%] | residual activity [2] [%] | residual activity [3] [%] | residual activity [4] [%] | residual activity [5] [%] | residual activity [6] [%] | residual activity [7] [%] | residual activity [8] [%] | residual activity [9] [%] | residual activity [10] [%] | residual activity [11] [%] | residual activity [12] [%] | residual activity [13] [%] | residual activity [14] [%] | residual activity [15] [%] | residual activity [16] [%] | residual activity [17] [%] | residual activity [18] | residual activity [19] [%] | residual activity [20] [%]
1 | CCN(CC)CCNC(=O)c1c(C)[nH]c(/C=C2\C(=O)Nc3ccc(Cl)cc32)c1C | 43 | 23 | 0 | 47 | 7 | 47 | 30 | 7 | 1 | 38 | 5 | 9 | 1 | 65 | 11 | 1 | 0 |  |  | 
2 | COc1cc2ncnc(Nc3cccc(Cl)c3)c2cc1OC | 106 | 41 | 14 | 48 | 10 |  | 49 | 64 | 8 | 100 | 45 | 102 | 51 | 33 | 3 | 43 | 5 |  |  | 
3 | Cn1c2ccccc2c2c3c(c4c5ccccc5n(CCC#N)c4c21)CNC3=O | 16 |  |  |  |  | 4 | 19 | 0 | 1 | 47 | 35 | 53 | 32 |  |  |  |  | 102% (inactive) | 10 | 9
4 | CC(C)c1nn(-c2c(Cl)cccc2Cl)c2nc(Cc3ccc(OCCO)cc3)[nH]c(=O)c12 | 90 | 97 | 80 | 89 | 64 | 83 | 82 | 69 | 58 | 85 | 90 | 90 | 87 |  |  | 92 | 76 |  | 87 | 97
5 | COc1cc2nccc(Oc3ccc(NC(=S)NC(=O)c4ccccc4C)cc3)c2cc1OC | 77 | 22 | 9 | 50 | 18 | 0 | 1 | 2 | -1 | 13 | 1 | 11 | 8 | 22 | 11 | 0 | 0 |  | 17 | 2
6 | O=C(CCCc1ccc(-c2ccccc2F)cc1)Nc1ccc(O)cc1 | 105 | 110 |  | 105 | 86 | 130 | 102 | 107 | 91 | 97 | 92 | 105 | 100 | 104 | 96 |  |  |  | 106 | 95
7 | O=c1cc(N2CCNCC2)oc2c(-c3ccccc3)cccc12 | 78 | 88 | 89 | 97 | 101 | 95 | 80 | 79 | 63 |  |  | 80 | 76 |  | 99 |  | 71 |  |  | 
8 | O=c1cc(N2CCOCC2)oc2c1ccc1ccccc12 | 94 | 99 |  |  |  | 125 | 108 | 110 | 90 | 102 | 87 | 82 | 78 | 110 | 105 |  | 90 | 109% (inactive) | 94 | 86
9 | O=C(c1ccccc1)c1ccc(N2CCOCC2)cc1O | 95 | 94 | 82 | 98 | 98 | 77 | 91 | 86 | 65 | 64 | 78 | 86 | 72 |  |  | 95 | 81 |  |  | 116
10 | O=C(O)/C=C/c1cc(Br)c(Br)c(Br)c1Br | 91 | 86 | 40 | 75 | 53 | 83 | 38 | 60 | 16 | 98 | 78 | 91 | 51 | 99 | 101 | 99 | 81 |  | 102 | 91
11 | c1ccc(-c2cnc(Nc3ccc(OCCN4CCCC4)cc3)s2)cc1 |  | 61 | 11 | 46 | 8 |  |  | 67 | 18 | 110 | 47 |  |  |  | 34 | 75 | 6 | 106% (inactive) |  | 
12 | CCCCc1c(-c2ccc(OC)cc2)[nH]c2nccnc12 |  | 74 | 80 | 59 | 53 | 9 | 13 | 1 | -1 | 59 | 54 | 77 |  | 37 | 46 | 73 | 72 | 114% (inactive) | 35 | 4
